# From the supplement of paper PMC4466140
# Tests used:
# Experiment in all cases: SPOT peptide array binding signal intensity (averaged, normalized) (arbitrary units (background-subtracted, floor 0; scale differs between SH3 domains)); higher = stronger binding of the SH3 domain to the peptide
# CaNbp2 = target: CaNbp2
# Summary of the method: (§1)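 GST-fused SH3 domains, from four yeast species, were produced in E. coli BL21(DE3) and captured on glutathione Sepharose. Membranes of cellulose carrying synthetic 15-mer peptides, in which cysteines had been replaced by serines, were exposed to each domain at 10 μg/ml overnight at 4°C in TBS-based blocking buffer. After anti-GST antibody, an HRP anti-mouse secondary and luminol, spots were imaged and quantified using Genespotter. Binding signal is normalized and background-subtracted spot intensity, averaged over replicates, in arbitrary units that differ between domains.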
# CaRvs167 = target: CaRvs167
# Summary of the method: as §1
# CaRvs167-3 = target: CaRvs167-3
# Summary of the method: as §1
# CaSho1 = target: CaSho1
# Summary of the method: as §1
# CaSla1-D1-D2 = target: CaSla1-D1-D2
# Summary of the method: as §1
# CaSla1-D3 = target: CaSla1-D3
# Summary of the method: as §1
# ScAbp1 = target: ScAbp1
# Summary of the method: as §1
# ScBbc1 = target: ScBbc1
# Summary of the method: as §1
# ScBem1-D1 = target: ScBem1-D1
# Summary of the method: as §1
# ScBzz1-D1 = target: ScBzz1-D1
# Summary of the method: as §1
# ScBzz1-D2 = target: ScBzz1-D2
# Summary of the method: as §1
# ScCyk3 = target: ScCyk3
# Summary of the method: as §1
# ScFus1 = target: ScFus1
# Summary of the method: as §1
# ScHof1 = target: ScHof1
# Summary of the method: as §1
# ScHse1 = target: ScHse1
# Summary of the method: as §1
# ScLsb1 = target: ScLsb1
# Summary of the method: as §1
# ScLsb2 = target: ScLsb2
# Summary of the method: as §1
# ScLsb3 = target: ScLsb3
# Summary of the method: as §1
# ScLsb4 = target: ScLsb4
# Summary of the method: as §1
# ScMyo3 = target: ScMyo3
# Summary of the method: as §1
# ScMyo5 = target: ScMyo5
# Summary of the method: as §1
# ScNbp2 = target: ScNbp2
# Summary of the method: as §1
# ScPex13 = target: ScPex13
# Summary of the method: as §1
# ScRvs167 = target: ScRvs167
# Summary of the method: as §1
# ScSho1 = target: ScSho1
# Summary of the method: as §1
# ScSla1-D1-D2 = target: ScSla1-D1-D2
# Summary of the method: as §1
# ScSla1-D3 = target: ScSla1-D3
# Summary of the method: as §1
# SpAbp1-D1 = target: SpAbp1-D1
# Summary of the method: as §1
# SpBbc1 = target: SpBbc1
# Summary of the method: as §1
# SpBzz1-D1 = target: SpBzz1-D1
# Summary of the method: as §1
# SpBzz1-D2 = target: SpBzz1-D2
# Summary of the method: as §1
# SpCyk3 = target: SpCyk3
# Summary of the method: as §1
# SpHof1 = target: SpHof1
# Summary of the method: as §1
# SpHof1-2 = target: SpHof1-2
# Summary of the method: as §1
# SpHof1-3 = target: SpHof1-3
# Summary of the method: as §1
# SpHse1 = target: SpHse1
# Summary of the method: as §1
# SpLsb1 = target: SpLsb1
# Summary of the method: as §1
# SpLsb4 = target: SpLsb4
# Summary of the method: as §1
# SpMyo1 = target: SpMyo1
# Summary of the method: as §1
# SpNbp2 = target: SpNbp2
# Summary of the method: as §1
# SpPex13 = target: SpPex13
# Summary of the method: as §1
# SpRvs167 = target: SpRvs167
# Summary of the method: as §1
# SpSla1-D1-D2 = target: SpSla1-D1-D2
# Summary of the method: as §1
# SpSla1-D3 = target: SpSla1-D3
# Summary of the method: as §1
binder,measurement,setting,value
NLDRSKISLPDFDDE,SPOT peptide array binding signal intensity,CaNbp2,193
same,SPOT peptide array binding signal intensity,CaRvs167,1.33
same,SPOT peptide array binding signal intensity,CaRvs167-3,1.25
same,SPOT peptide array binding signal intensity,CaSho1,74.5
same,SPOT peptide array binding signal intensity,CaSla1-D1-D2,≤ 0
same,SPOT peptide array binding signal intensity,CaSla1-D3,≤ 0
same,SPOT peptide array binding signal intensity,ScAbp1,11
same,SPOT peptide array binding signal intensity,ScBbc1,1.5
same,SPOT peptide array binding signal intensity,ScBem1-D1,1
same,SPOT peptide array binding signal intensity,ScBzz1-D1,39.5
same,SPOT peptide array binding signal intensity,ScBzz1-D2,18
same,SPOT peptide array binding signal intensity,ScCyk3,16
same,SPOT peptide array binding signal intensity,ScFus1,34
same,SPOT peptide array binding signal intensity,ScHof1,2
same,SPOT peptide array binding signal intensity,ScHse1,1260
same,SPOT peptide array binding signal intensity,ScLsb1,≤ 0
same,SPOT peptide array binding signal intensity,ScLsb2,≤ 0
same,SPOT peptide array binding signal intensity,ScLsb3,≤ 0
same,SPOT peptide array binding signal intensity,ScLsb4,3
same,SPOT peptide array binding signal intensity,ScMyo3,3.5
same,SPOT peptide array binding signal intensity,ScMyo5,4
same,SPOT peptide array binding signal intensity,ScNbp2,28
same,SPOT peptide array binding signal intensity,ScPex13,≤ 0
same,SPOT peptide array binding signal intensity,ScRvs167,0.167
same,SPOT peptide array binding signal intensity,ScSho1,87.5
same,SPOT peptide array binding signal intensity,ScSla1-D1-D2,≤ 0
same,SPOT peptide array binding signal intensity,ScSla1-D3,1
same,SPOT peptide array binding signal intensity,SpAbp1-D1,11
same,SPOT peptide array binding signal intensity,SpBbc1,≤ 0
same,SPOT peptide array binding signal intensity,SpBzz1-D1,14.5
same,SPOT peptide array binding signal intensity,SpBzz1-D2,≤ 0
same,SPOT peptide array binding signal intensity,SpCyk3,≤ 0
same,SPOT peptide array binding signal intensity,SpHof1,11.5
same,SPOT peptide array binding signal intensity,SpHof1-2,4
same,SPOT peptide array binding signal intensity,SpHof1-3,70
same,SPOT peptide array binding signal intensity,SpHse1,983
same,SPOT peptide array binding signal intensity,SpLsb1,≤ 0
same,SPOT peptide array binding signal intensity,SpLsb4,≤ 0
same,SPOT peptide array binding signal intensity,SpMyo1,9
same,SPOT peptide array binding signal intensity,SpNbp2,16
same,SPOT peptide array binding signal intensity,SpPex13,≤ 0
same,SPOT peptide array binding signal intensity,SpRvs167,0.5
same,SPOT peptide array binding signal intensity,SpSla1-D1-D2,≤ 0
same,SPOT peptide array binding signal intensity,SpSla1-D3,≤ 0
